Most compounds without a hit are left out; they make up all but 3.4% or so of the library.
sPLA2-III inh – human group III sPLA2 inhibitors, primary screen, biochemical, QFRET, BODIPY PC-A2 liposome substrate. hit rate 0.56% among 370,000. QFRET BODIPY PC-A2 liposome hydrolysis, fluorescence. AID 743126, 2013. inhibition, % at 12.2 µM. Group 3 secretory phospholipase A2 (Homo sapiens), Q9NZ20;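 active means inhibition above mean plus 3 SD of compounds lying within the high and low control bounds, cut at about 19% in these data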
ADAM10 inh – human ADAM10 inhibitors, primary screen, biochemical, QFRET, HTS; recombinant ADAM10, EDANS/DABCYL FRET peptide cleavage, 3 h; hit rate 0.62% among 370,000; Disintegrin and metalloproteinase domain-containing protein 10 (Homo sapiens), O14672; inhibition, % at 7 µM;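 active means inhibition above a per-campaign cutoff equal to the mean of compounds falling between control-based bounds plus 3 SD, cut at about 20% in these data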
PLCg1 inh – PLC-gamma1 enzyme inhibitors, primary screen, biochemical, fluorescence, purified enzyme; 1-phosphatidylinositol 4,5-bisphosphate phosphodiesterase gamma-1 (Homo sapiens), P19174; fluorogenic substrate; inhibition, % at 12.2 µM; hit rate 0.84% among 370,000; AID 720700, 2013; in the data active means inhibition above about 9.5%
KLK7 zymogen act – proKLK7 zymogen activators, primary screen, biochemical, fluorescence intensity | Kallikrein-7 (Homo sapiens), P49862 | purified proKLK7, EDANS-DABCYL substrate fluorescence; 100% is mature enzyme control, 0% vehicle | activation, % at 7 µM | hit rate 0.9% among 370,000;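 active means activation above the mean of all tested compounds plus 3 SD, computed per campaign excluding outliers beyond control limits, cut at about 13% in these data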
Target sequence (P49862 whole entry, looked up): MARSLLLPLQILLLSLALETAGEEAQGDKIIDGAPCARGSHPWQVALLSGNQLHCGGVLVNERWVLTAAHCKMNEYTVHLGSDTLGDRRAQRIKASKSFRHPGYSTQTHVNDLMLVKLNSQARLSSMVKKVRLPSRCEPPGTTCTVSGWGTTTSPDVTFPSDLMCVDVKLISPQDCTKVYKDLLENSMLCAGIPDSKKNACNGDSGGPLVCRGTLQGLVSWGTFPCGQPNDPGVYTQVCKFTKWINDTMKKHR
PLCb3 inh – human PLC-beta3 inhibitors, primary screen, biochemical, fluorescence; Purified PLC-beta3, fluorogenic substrate; 1-phosphatidylinositol 4,5-bisphosphate phosphodiesterase beta-3 (Homo sapiens), Q01970; AID 720704, 2013; hit rate 0.18% among 370,000; inhibition, % at 12.2 µM; in the data active means inhibition above about 11%
ADAM17 inh – ADAM17 inhibitors, primary screen, biochemical, QFRET. inhibition, % at 6.95 µM. recombinant ADAM17, EDANS/DABCYL FRET peptide cleavage. Disintegrin and metalloproteinase domain-containing protein 17 (Homo sapiens), P78536. hit rate 0.83% among 370,000. AID 720648, 2013;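 active means inhibition above the mean of compounds lying between control limits plus 3 SD, set per campaign, cut at about 8.5% in these data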
proKLK7 act conf – proKLK7 zymogen activators, confirmation, biochemical, fluorescence intensity, triplicate; shares compounds with KLK7 zymogen act; purified proKLK7, EDANS-DABCYL substrate fluorescence; scaled: vehicle 0, mature enzyme 100; activation, % at 7 µM; hit rate 68% among 3,200;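 active means activation, as change over the incubation, above the mean of all tested compounds plus 3 SD, cut at about 13% in these data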
EDANS interfere – EDANS-DABCYL substrate optical interference, artefact control for kallikrein-7 zymogen activator project, biochemical, fluorescence intensity, high throughput. shares compounds with KLK7 zymogen act. no enzyme, 4 h; solvent 0%, active enzyme control 100%. activation, % at 7 µM. hit rate 80% among 3,200. AID 686952, 2013;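 active means activation above the all-compound mean plus 3 SD, ignoring values outside control-based bounds, cut at about 4.8% in these data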;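 further: value is the 4 h activation minus the activation read at time zero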
Of the large screens only hits and unclear results are named; the others gave an inactive call (follow-up assays come after a bar, where shown).

CCn1c(-c2ccccc2)c[nH]c1=S	none
Cc1ccc(S(=O)(=O)N(C)C[C@@H]2OCCCC[C@@H](C)Oc3ccc(NS(=O)(=O)c4c(C)noc4C)cc3C(=O)N([C@H](C)CO)C[C@@H]2C)cc1	none
COc1cc(C2C(C#N)=C(N)OC3=C2C(=O)CC(C)(C)C3)c([N+](=O)[O-])cc1OC (stereo not given)	KLK7 zymogen act 20 | proKLK7 act conf 21 | EDANS interfere 18
COc1ccc(-n2nc(N)c(C(N)=O)n2)cc1	KLK7 zymogen act 26 | proKLK7 act conf 23 | EDANS interfere 21
O=C(Cn1cc2c(n1)CCCCC2)NCc1ccccc1	none
O=S(=O)(Nc1ccc(-c2cn3cccnc3n2)cc1)c1ccccc1	KLK7 zymogen act 65 | proKLK7 act conf 22 | EDANS interfere 22
COC(=O)[C@@]12CCCCC=C1N(CCc1ccc(Cl)cc1)C(=O)[C@H]2CC(=O)NCc1ccc(C)o1	none
O=C(Nc1ccc(Cl)c([N+](=O)[O-])c1)c1cnccn1	none
COc1cc2c(cc1OC)C(C)=NCC2	KLK7 zymogen act 115 | proKLK7 act conf 62 | EDANS interfere 77
CC(C)OC(=O)CC(=O)CSc1nc2c(cc1C#N)CCCCCC2	KLK7 zymogen act 18 | proKLK7 act conf 70 | EDANS interfere 77
CCOC(=O)Cc1c(C)c2ccc(N(CC)CC)cc2oc1=O	KLK7 zymogen act 76 | proKLK7 act conf inactive | EDANS interfere inactive
CC(=O)Nc1ccc(OCC(=O)c2cc(C)ccc2C)cc1	none
OC(c1ccccc1)(c1ccccc1)C1CCN(CCCNc2ccccc2Br)CC1	none
Cc1oc2c(O)c(O)ccc2c(=O)c1-c1ccccc1	none
Nc1ccc2nn(-c3ccc(F)cc3)nc2c1	KLK7 zymogen act 45 | proKLK7 act conf 66 | EDANS interfere 77
CN(C)S(=O)(=O)c1ccc(/C(O)=C2/C(=O)C(=O)N(Cc3cccnc3)C2c2ccncc2)cc1 (stereo not given)	none
C=CCOc1ccc(CNc2nccs2)cc1	none
CCOC(=O)C1CCCN(C(=O)c2cc(-c3ccco3)nc3ccccc23)C1 (stereo not given)	KLK7 zymogen act 31 | proKLK7 act conf 31 | EDANS interfere 34
Cc1cc(C)cc(OC(C)CCN2CCC(C(O)(c3ccccc3)c3ccccc3)CC2)c1 (stereo not given)	none
CCN(CC)C(=O)CC[C@H]1CC[C@]2(CCCN(Cc3nccs3)C2)O1	none
CC(C)CC(=O)Nc1ccc2nn(-c3ccccc3)nc2c1	none
NC(=O)CSc1nnc(-c2ccco2)n1-c1ccccc1	none
Cc1ccc(-c2nc3ncccn3c2NC(=O)C2CC2)cc1	KLK7 zymogen act 17 | proKLK7 act conf 32 | EDANS interfere 45
COC(=O)[C@]12C[C@H](CC(=O)N3CCSCC3)C(=O)N(Cc3ccco3)C1=C[C@H](COCc1ccccc1)O[C@@H]2C	none
CCCC1CCC2(CCCN2CCOC(=O)Nc2cccc(Cl)c2)CC1 (stereo not given)	none (no result: KLK7 zymogen act)
COC(=O)[C@]12C[C@H](CC(=O)NCc3ccc(C)o3)C(=O)N(CCc3ccc(OC)c(OC)c3)C1=C[C@H](COCc1ccccc1)O[C@@H]2C	none
CCOc1ccc2nc(NC(=O)C3CCCN(S(=O)(=O)c4cccc5nonc45)C3)sc2c1 (stereo not given)	none
COc1cc2c(cc1OC)C(C1C(=O)CC(C)(C)CC1=O)N(C(=O)CCl)CC2 (stereo not given)	KLK7 zymogen act 124 | proKLK7 act conf inactive | EDANS interfere 15
COc1cc2c3nnc(-c4ccccc4)c-3cn(Cc3ccc(F)cc3)c2cc1OC	KLK7 zymogen act 28 | proKLK7 act conf inactive | EDANS interfere inactive
C[C@@H]1CCN(C2CC2)S(=O)(=O)c2ccc(N3CCC[C@@H]3C)cc2O1	none
CC(C)(C)C1CCc2c(sc(NC(=O)c3ccco3)c2C(N)=O)C1 (stereo not given)	none
O=c1oc2cc(O)ccc2c2oc3cc(O)ccc3c12	KLK7 zymogen act 72 | proKLK7 act conf 62 | EDANS interfere 72
COC(=O)C(C)(C)NC(=O)c1cccs1	none
CCc1nc(SCC(=O)N2CCc3cc(OC)c(OC)cc3C2)c(C#N)cc1C	KLK7 zymogen act 13.2 | proKLK7 act conf inactive | EDANS interfere inactive
Cc1cc(N2CCOc3ccccc32)nc2ccccc12	none (no result: KLK7 zymogen act)
COc1ccc(N2C(=O)C3CCCN3C2c2ccccc2OC)cc1 (stereo not given)	none
Cc1ccc(-n2c(SCC(=O)Nc3cccc4ccccc34)nnc2-c2cccs2)cc1	none
CCOCCOC(=O)C1=C(C)NC2=C(C(=O)CC(c3cccs3)C2)C1c1ccsc1 (stereo not given)	KLK7 zymogen act 89.6 | proKLK7 act conf inactive | EDANS interfere inactive
CCN(CC)Cc1c(O)ccc2c(=O)c(-c3ccc(Cl)cc3)coc12	KLK7 zymogen act 29 | proKLK7 act conf 33 | EDANS interfere 31
Cc1c(CC(=O)N2CCN(C(=O)C3COc4ccccc4O3)CC2)c(=O)oc2cc(O)cc(O)c12 (stereo not given)	KLK7 zymogen act 61.0 | proKLK7 act conf 68.3 | EDANS interfere 67.3
CN1CCN(CCCNC(=O)c2ccc3c(c2)N(Cc2ccccc2)CCS3)CC1	KLK7 zymogen act 15 | proKLK7 act conf inactive | EDANS interfere inactive
O=C(Nc1cccnc1)c1coc(=O)c2ccccc12	KLK7 zymogen act 460 | proKLK7 act conf 355 | EDANS interfere 343
Cn1c(/C(C#N)=C/Nc2ccccn2)nc2ccccc21	KLK7 zymogen act 55 | proKLK7 act conf 183 | EDANS interfere 183

Assay outcomes (PubChem)
